Source: PubChem
HEK293 tox: HEK 293 cell cytotoxicity; HEK 293 viability, ATP luminescence (CellTiter-Glo), 48-72 h; Potency, µM (titrated, usually from 115 µM), for inactives: at the top dose activity change, negative = cytotoxicity, hits mostly inhibitors; 94,000 compounds, 6.6% hits; AID 1345083; further: nearly all actives have a fitted effect of over 60% in size
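HEK 293 seeded at 250 cells/well receive compound via pintool. After 48 or 72 hr at 37 degree Celsius, 5% CO2 and 95% humidity, CellTiter-Glo is dispensed and luminescence read following 10 min at room temperature.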
NPR1 antag: antagonists of human natriuretic peptide receptor Npr1 | P16066 | HEK293 hNpr1 GloSensor cGMP, ANP-stimulated luminescence | Potency, µM (titrated, usually from 46.3 µM), for the others: at the top dose activity change, negative = inhibition, usual class: inhibitors | 76,000 compounds, 1.6% hits | AID 1347048; calls by dose curve; further: nearly all actives have a fitted effect of over 60% in size
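Compound pre-incubated 30 min at room temperature on GloSensor-loaded HEK293 cells stably carrying hNpr1 and the pGS-40F cGMP biosensor. Stimulation uses hNppA at 0.1 nM final; luminescence is taken at baseline and 20 min post-agonist.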
FLuc inh: inhibitors of firefly (Photinus pyralis) luciferase; P08659; purified P. pyralis luciferase, luminescence, biochemical; Potency, µM (titrated, usually from 115 µM), actives largely listed as inhibitors; 76,000 compounds, 2.5% hits; further: nearly all actives have a fitted effect of over 65% in size
Target sequence (P08659 whole entry, looked up): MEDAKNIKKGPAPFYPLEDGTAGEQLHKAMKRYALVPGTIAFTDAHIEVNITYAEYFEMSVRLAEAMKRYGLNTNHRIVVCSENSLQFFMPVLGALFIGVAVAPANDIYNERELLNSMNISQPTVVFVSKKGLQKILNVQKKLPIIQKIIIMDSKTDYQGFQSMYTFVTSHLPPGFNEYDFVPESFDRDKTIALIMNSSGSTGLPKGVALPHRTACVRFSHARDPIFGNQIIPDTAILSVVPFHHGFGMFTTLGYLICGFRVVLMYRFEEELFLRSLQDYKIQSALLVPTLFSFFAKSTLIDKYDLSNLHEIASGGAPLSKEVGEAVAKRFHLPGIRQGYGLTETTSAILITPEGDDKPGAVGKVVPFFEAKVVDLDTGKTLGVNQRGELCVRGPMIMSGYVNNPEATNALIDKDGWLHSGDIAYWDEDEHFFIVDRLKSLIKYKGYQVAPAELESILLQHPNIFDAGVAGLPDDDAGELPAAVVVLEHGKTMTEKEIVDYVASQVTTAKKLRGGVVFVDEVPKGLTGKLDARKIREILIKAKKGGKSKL
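Luminescence read by CCD imager after adding enzyme (10nM final) to wells holding compound, titrated in qHTS. Substrates 10uM each D-luciferin and ATP; buffer 50mM Tris acetate pH 7.5, 10mM Mg acetate, Tween-20, BSA.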
NIH3T3 tox: cytotoxic compounds in NIH 3T3 cells; Potency, µM (series often up to 96.7 µM), without a hit: at the highest dose activity change, negative = cytotoxicity, hits mostly inhibitors; 94,000 compounds, 4.3% hits; NIH 3T3 viability, CellTiter-Glo ATP luminescence, 48-72 h; AID 1345082; further: nearly all actives have a fitted effect of over 55% in size
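Cytotoxicity was measured by CellTiter-Glo ATP luminescence after 48 or 72 h compound exposure at 37 °C. Mouse NIH 3T3 fibroblasts were seeded at 400 cells/well and dosed by 23 nL pin transfer.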
GPT2 inh: GPT2 alanine aminotransferase inhibition; Q8TD30; Recombinant GPT2, coupled pyruvate oxidase/HRP Amplex Red fluorescence; Potency, µM (highest dose often 57.7 µM), inactives show top-dose activity change, negative = inhibition, hits mostly inhibitors; 100,000 compounds, 0.25% hits; AID 1671188; further: nearly all actives have a fitted effect of over 60% in size
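Inhibition is scored from Amplex Red fluorescence generated when pyruvate oxidase and HRP act on pyruvate released by GPT2. Reactions contain 10ng/uL enzyme, 250uM a-KG and 2mM L-alanine and run 30 min at room temperature.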
Starred values were filed as active, the others as inactive; [ ] = dose if it differs, or a comment. Most compounds without a hit are left out; they make up all but 10% or so of the library. Unless noted, the call rests on the fitted dose curve; in most records, active means well fitted curve in the direction sought with a large enough effect; inconclusive means small, poorly fitted or top-dose-only effect, or another doubt; inactive means no such curve, though single readings can be large; an effect the other way counts as inactive or inconclusive. On the % scale 0 is the no-effect control and ±100 the full control effect; potency means the concentration at half of the fitted maximal effect.

For COc1cccc(C(O)c2nc(C(=O)Nc3ccc4c(c3)NC(=O)CO4)c(C)o2)c1 (centres undefined) the results were HEK293 tox 89.1µM*, NPR1 antag -3.9%[70.6 µM], FLuc inh 63.1µM*, NIH3T3 tox inconclusive and GPT2 inh 2.5%[88.5 µM].
`O=C(NCCc1ccc(Cl)cc1)C1CCCCN1Cc1ccc(-c2ccsc2)cc1` (centres undefined) gave HEK293 tox 39.8µM*, NIH3T3 tox 25.1µM* and GPT2 inh -9.1%.
CC1=C[C@@H](CNC(=O)c2ccccc2)[C@H](C(C)C)C[C@H]1Cc1nc2ccc(C)cc2[nH]1 was read as HEK293 tox 50.1µM*, NPR1 antag -27.5%[70.6 µM], FLuc inh inactive, NIH3T3 tox inconclusive and GPT2 inh -10.2%[88.5 µM].
For Cc1ccc2c(n1)OC(Cn1cccc1)CN(CCC1=CCCCC1)C2=O (centres undefined) the results were HEK293 tox 89.1µM* and NIH3T3 tox inconclusive.
Screening COc1ccc(-n2cc(CN3CCC(CO)CC3)c(-c3cccc(F)c3)n2)cc1 returned HEK293 tox inconclusive, NPR1 antag 3.1%, FLuc inh inactive, NIH3T3 tox 79.4µM* and GPT2 inh -22.0%.
Cc1ccc(CN2C(=O)NC3(CCCN(C(=O)c4ccc5c(c4)OCO5)C3)C2=O)cc1 (centres undefined) was read as HEK293 tox -24.2%, NPR1 antag 4.8%, FLuc inh inactive, NIH3T3 tox inconclusive and GPT2 inh -6.0%.
`O=[S+]1([O-])NC2(CCN(Cc3ccc(F)cc3)C2)CNc2ccccc21` (centres undefined) gave HEK293 tox inconclusive, NPR1 antag -5.4%, FLuc inh inactive, NIH3T3 tox -22.1% and GPT2 inh inactive.
Screening CNc1nccc(N2CCC(CC(=O)NCCCOC(C)C)CC2)n1 returned HEK293 tox inconclusive, NPR1 antag 0.2%, FLuc inh inactive, NIH3T3 tox -13.5% and GPT2 inh 0.4%.
Screening Cc1cc(C(=O)N2C[C@@H](Oc3cccnc3)C[C@H]2C(=O)N2CCCC2)n(C)n1 returned HEK293 tox -6.2%, NPR1 antag -1.8%, FLuc inh inactive, NIH3T3 tox -7.7% and GPT2 inh inactive.
Screening COC[C@@H]1CN(S(=O)(=O)c2ccccc2)C[C@H]1c1ccncc1 returned HEK293 tox -33.3%, NPR1 antag -6.5%, FLuc inh inactive, NIH3T3 tox -22.3% and GPT2 inh inactive.
CN1CCC(N2CC[C@H](c3nc4ccc(C(F)(F)F)cc4[nH]3)C2)CC1 was read as HEK293 tox inconclusive, NPR1 antag -4.3%[70.6 µM], FLuc inh inactive, NIH3T3 tox 89.1µM* and GPT2 inh inactive.
For Cc1noc(C)c1-c1cc2c(c(-c3ccccc3Oc3ccccc3)c1)C(=O)N(C)C2 the results were HEK293 tox inconclusive, NPR1 antag -22.6%[70.6 µM], FLuc inh inactive, NIH3T3 tox 12.6µM* and GPT2 inh inconclusive.
Screening Cc1ccccc1C(=O)Nc1ccc([C@H]2OCC(=O)N(Cc3ccncc3)[C@@H]2CO)cc1 returned HEK293 tox -8.8%[172 µM], NPR1 antag -13.4%[70.6 µM], FLuc inh inactive, NIH3T3 tox 1.3%[174 µM] and GPT2 inh inactive.
Screening O=c1n(CCN2CCCN([S+](=O)([O-])c3cccs3)CC2)nc2n1CCCC2 returned HEK293 tox -9.7% and NIH3T3 tox -10.4%.
`COc1ccc(-c2ccc3c(c2)C(=O)N2CC[C@H](NC(=O)C4CCCC4)[C@H]2C(=O)N3)cc1` gave HEK293 tox -25.4%[172 µM], NPR1 antag -3.0%[70.6 µM], FLuc inh 22.4µM*, NIH3T3 tox inconclusive and GPT2 inh -3.6%[88.5 µM].
`Cc1ccc(-c2ncc(C(=O)Nc3ccc(F)cc3C)c(-c3ccncc3)n2)cc1` gave HEK293 tox 39.8µM*, NPR1 antag -3.3%, FLuc inh inactive, NIH3T3 tox 22.4µM* and GPT2 inh 0.2%.
Screening CCNC(=O)N1CCC(Oc2ccc(-c3noc(-c4ccccc4)n3)cc2)C1 (centres undefined) returned HEK293 tox 17.8µM*, NIH3T3 tox inconclusive and GPT2 inh inactive.
For Oc1ccc(NCCN2CCCC2)cc1 the results were HEK293 tox inconclusive, NIH3T3 tox 44.7µM* and GPT2 inh inactive.
Screening Cc1ccc(Nc2ccnc(N3CCC(C(=O)Nc4ccccc4Cl)CC3)n2)cc1 returned HEK293 tox inconclusive, NIH3T3 tox 39.8µM* and GPT2 inh -0.1%.
For O=C(N1CCC(NS(=O)(=O)c2ccccc2)CC1)N1CC2CC(C1)[C@H]1CCCC(=O)N1C2 (some centres undefined) the results were HEK293 tox -0.6%, NPR1 antag -1.8%, FLuc inh inactive, NIH3T3 tox inactive and GPT2 inh -16.1%.
For COc1cccc(CNC(=O)C2CCCN2Cc2ccc(-c3cncnc3)cc2)c1 (centres undefined) the results were HEK293 tox -23.5%, NIH3T3 tox inconclusive and GPT2 inh inactive.
For CCCc1noc(-c2cn(C3CCN(C(=O)c4cccc(F)c4)CC3)nn2)n1 the results were HEK293 tox -13.1%, NPR1 antag 0.0%, FLuc inh inactive, NIH3T3 tox 35.5µM* and GPT2 inh inactive.
Screening COc1ccc(C(=O)NC2CCN(Cc3ccc(-c4ccsc4)cc3)C2)cc1 (centres undefined) returned HEK293 tox inconclusive, NIH3T3 tox inconclusive and GPT2 inh inactive.
CCS(=O)(=O)N1CCOC[C@H](Oc2ccc(C(F)(F)F)cn2)C1 was read as HEK293 tox -10.7%[172 µM], NPR1 antag -1.0%[70.6 µM], FLuc inh inactive, NIH3T3 tox inconclusive and GPT2 inh 3.1%[88.5 µM].
COc1c(C)c(OCC=C(C)C)cc2c1CNC2=O was read as GPT2 inh inactive.
For Cc1cc(C2CC(C(=O)NCCc3ccccc3)CN(C(=O)C3CC3)C2)ccc1F (centres undefined) the results were HEK293 tox inconclusive, NPR1 antag -14.9%, FLuc inh inactive, NIH3T3 tox 31.6µM* and GPT2 inh inactive.
